Screening results (PubChem BioAssay)
Fam108B inh: counter-screen for RBBP9 inhibitors: inhibitors of mouse Fam108B; inhibition, % at 9.51 µM; hit rate 0.33% among 300,000; AID 1947; recombinant Fam108B, FP-Rh probe fluorescence polarization;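 active means inhibition above the screen mean inhibition plus 3 SD, computed separately per campaign, cut at about 18% in these data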;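 further: inhibitors lower polarization as less probe binds the enzyme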
GSTO1 counter: blocks human GSTO1 in RBBP9 counter-screen; hit rate 1.1% among 300,000; recombinant GSTO1, activity-based probe fluorescence polarization; inhibition, % at 5.96 µM;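 active means inhibition above the campaign mean inhibition plus 3 SD, cut at about 35% in these data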;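 further: 0% = GSTO1-1 with DMSO and 100% = wells lacking GSTO1-1 enzyme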
Target sequence (P78417 whole entry, looked up): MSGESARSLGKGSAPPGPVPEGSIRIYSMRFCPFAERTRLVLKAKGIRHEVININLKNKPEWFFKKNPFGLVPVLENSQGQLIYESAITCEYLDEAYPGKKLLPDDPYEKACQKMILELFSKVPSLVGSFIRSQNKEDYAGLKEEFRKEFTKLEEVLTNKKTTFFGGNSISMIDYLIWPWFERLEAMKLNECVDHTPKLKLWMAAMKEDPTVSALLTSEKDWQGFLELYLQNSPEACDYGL
PME-1 inh: PME-1 (human) inhibition; recombinant PME-1, FP-Rh probe fluorescence polarization; Q9Y570; hit rate 0.53% among 320,000; inhibition, % at 5.9 µM;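 active means inhibition above the campaign mean of all compounds plus 3 SD, cut at about 26% in these data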;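 further: competitive labeling of PME-1 active site by serine hydrolase directed probe; 0% = PME-1 with DMSO and 100% = wells lacking PME-1 enzyme; inhibitors block probe labeling so polarization falls and inhibition rises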
Target sequence (Q9Y570 whole entry, looked up): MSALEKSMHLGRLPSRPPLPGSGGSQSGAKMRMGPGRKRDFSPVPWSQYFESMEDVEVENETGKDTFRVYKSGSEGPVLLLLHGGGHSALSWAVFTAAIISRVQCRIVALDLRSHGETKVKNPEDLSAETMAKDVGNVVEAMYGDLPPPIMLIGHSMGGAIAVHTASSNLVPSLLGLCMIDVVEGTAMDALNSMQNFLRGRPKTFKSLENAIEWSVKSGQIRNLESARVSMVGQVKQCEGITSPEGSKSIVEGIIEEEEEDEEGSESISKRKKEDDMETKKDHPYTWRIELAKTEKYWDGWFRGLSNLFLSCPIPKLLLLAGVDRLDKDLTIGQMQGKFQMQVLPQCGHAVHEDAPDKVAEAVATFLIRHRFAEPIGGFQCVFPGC
PAD4 FP inh: PAD4 (human) enzyme inhibition; hit rate 0.41% among 330,000; inhibition, % at 6.36 µM; recombinant PAD4, RCA probe fluorescence polarization; AID 485272; Q9UM07;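 active means percent inhibition above a cutoff equal to the mean of all tested compounds plus 3 SD, cut at about 15% in these data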;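 further: 0% = PAD4 with RCA probe and DMSO and 100% = probe without PAD4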
pPAFAH FP inh: inhibitors of human plasma PAF acetylhydrolase (pPAFAH) | AID 463082 | recombinant pPAFAH, FP-rhodamine probe fluorescence polarization | hit rate 1.5% among 330,000 | inhibition, % at 3.39 µM;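 active means inhibition above the mean inhibition across the screen plus 3 SD, cut at about 25% in these data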;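 further: inhibitors block binding of the rhodamine activity-based probe so polarization drops; 0% = enzyme with DMSO and 100% = wells lacking pPAFAH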
The depositor's hits bear a star; . = no result given. Sampled rows, rich in hits. Any-hit rate of the full collection: about 2.3%.

SMILES	Fam108B inh	GSTO1 counter	PME-1 inh	PAD4 FP inh	pPAFAH FP inh
O=C(CNC(=O)c1ccccc1F)NCc1ccncc1	.	.	.	-2.0	4.3
COc1ccc(N(CC(=O)N/N=C(\C)c2ccc(OC)c(OC)c2)S(=O)(=O)c2ccccc2)cc1	0.3	3.0	1.6	0.8	1.4
CCn1c(SCC(=O)OC(C)C)nnc1-c1ccccc1OC	0.2	25.1	-1.4	0.7	1.8
CCOC(=O)C1CCN(C(=O)CCN2C(=O)C3C4C=CC(C4)C3C2=O)CC1 (centres undefined)	1.3	4.5	-0.8	1.6	28.9*
Cc1cc(C)c(-n2c(C)cc(/C=C3/NC(=O)NC3=O)c2C)c(C)c1	2.8	6.1	7.5	0.1	27.3*
Cc1ccc(NS(=O)(=O)c2ccc(OCC(N)=O)cc2)cc1	0.7	3.8	0.3	-1.5	22.5
O=C1C2CCCCN2C(=O)N1CCCCN1CCN(c2cccc(Br)c2)CC1 (centres undefined)	-1.0	4.2	-2.6	-5.3	28.2*
COc1ccccc1N=c1oc2cc(O)ccc2cc1C(=O)NCC1CCCO1 (centres undefined)	1.3	-1.1	-0.4	-3.4	26.2*
O=C(CCNc1n[nH]c(=O)[nH]c1=O)N/N=C\c1cccc(OCc2ccccc2)c1	1.8	2.3	1.1	-2.2	5.7
COc1ccc(-n2nnnc2SCC(=O)c2ccc(O)c(O)c2)cc1	-1.3	30.8	9.6	1.4	29.8*
COc1ccc(OC)c(CNC(=O)CCCc2cn(C)c3ccccc23)c1	-1.9	2.5	1.4	0.5	2.5
Cc1cc(C(=O)NN=C2CC(=O)CC(C)(C)C2)c(C)o1	.	.	.	-2.1	0.2
COc1cccc(N=c2oc3cc(O)ccc3cc2C(=O)NCC2CCCO2)c1 (centres undefined)	2.7	-3.0	-5.8	-2.3	24.8*
O=c1[nH]c(C2CCCN(S(=O)(=O)c3cccc(F)c3)C2)nc2c1nnn2Cc1ccccc1 (centres undefined)	0.1	22.3	23.7	0.1	5.7
CCN(CC)S(=O)(=O)c1ccc(NC(=O)COC(=O)c2ccc(NC(=O)CC#N)cc2)cc1	-4.7	-58.8	-7.0	-18.0	26.1*
O=C(/C=C/c1ccc(-c2ccccc2)o1)c1ccccc1	-7.2	-7.1	1.4	-8.4	26.6*
Cc1c(C(=O)NNC(=S)Nc2ccc(S(N)(=O)=O)cc2)oc2ccccc12	4.8	11.5	19.3	7.5	28.2*
Nc1ncnc2c1ncn2[C@@H]1O[C@H](CNS(=O)(=O)c2ccc3c(c2)CCN(C(=O)C(F)(F)F)C3)[C@@H](O)[C@H]1O	.	.	.	3.0	0.0
CN(C)S(=O)(=O)c1cccc(NC(=S)NNC(=O)c2cc3ccccc3cc2O)c1	.	.	26.7*	-2.1	28.2*
Cc1nn(C)cc1CN(C)C(=O)CCc1nnc(CCC2CCCCC2)o1	-4.6	-0.3	-4.3	-1.4	-2.5
Cc1ccc2[nH]c(O)c(N=Nc3nc4ccccc4s3)c2c1	7.0	7.9	9.1	2.7	0.0
COc1ccc(N2CCN(C(=O)NC3CCCCC3)CC2)cc1	7.2	-2.4	-3.8	-5.4	-1.6
CN1CCN(S(=O)(=O)c2ccc(Sc3nnnn3-c3ccccc3)c([N+](=O)[O-])c2)CC1	4.0	6.2	0.6	1.8	-1.4
COCCn1c(C)cc(C(=O)COC(=O)c2ccc(Cl)c(S(N)(=O)=O)c2)c1C	25.1*	-7.1	-3.7	1.3	-7.7
O=C(Nc1ccc(NS(=O)(=O)c2ccccc2)cc1)c1ccccc1Cl	.	.	.	-1.3	24.7*
SMILES	Fam108B inh	GSTO1 counter	PME-1 inh	PAD4 FP inh	pPAFAH FP inh
COCCN(Cc1ccccc1)C(=O)c1cccc(S(=O)(=O)N(C)c2c(C)n(C)n(-c3ccccc3)c2=O)c1	-2.4	4.8	0.2	3.7	-2.1
Cc1ccn2c(=O)nc(SCC(=O)c3ccc(Cl)cc3)nc2c1	2.1	-1.4	1.0	1.6	24.9*
C=CCCC(=O)Nc1nc(C)c(-c2csc(Nc3cc(OC)ccc3OC)n2)s1	16.6	-0.7	24.2	0.3	33.6*
Cc1cc(C)c(C(=O)COC(=O)c2ccc(NC(=O)CC#N)cc2)cc1C	-9.5	-32.1	14.0	-8.5	24.9*
O=C(Oc1ccc2ccccc2c1)c1ccco1	1.3	9.2	-4.0	-3.5	2.3
O=c1cc(-c2ccccc2)nc2cc(-c3ccco3)[nH]n12	7.4	-29.2	9.1	-10.7	27.1*
CCOC(=O)C1(Cc2ccccc2)NC(c2ccccc2F)C2C(=O)N(CC)C(=O)C21 (centres undefined)	-1.9	-1.6	1.1	4.1	4.5
COc1ccc(S(=O)(=O)N2CCc3cc4c(cc3C2C)OCCCO4)cc1 (centres undefined)	2.4	3.4	7.1	3.2	0.4
Cc1csc(NC(=O)CSc2sc3c(O)cc(=O)[nH]c3c2C#N)n1	1.5	9.4	-19.1	-25.9	33.2*
CC1=NN(c2ccccc2)C(=O)C1N=Nc1cccc(O)c1 (centres undefined)	7.6	-1.1	28.2*	-5.5	17.5
COc1ccc(OC)c(N2C(=O)CC(Cc3ccc(C)cc3)C2=O)c1 (centres undefined)	-1.2	-2.2	31.5*	0.2	-2.5
CC1(c2cccc(Br)c2)NC(=O)N(CC(=O)N2CCc3ccccc32)C1=O (centres undefined)	.	.	3.8	-3.4	-0.8
CCOC(=O)N/N=C/c1ccc(OCCSc2ccc(Cl)cc2)c(OC)c1	10.1	1.9	2.8	0.5	34.4*
O=C(CN1CCCN(Cc2ccc(F)cc2Cl)C1=O)NC1CCCCCC1	-1.1	10.7	3.9	-1.5	1.7
Cc1cccc(CS(=O)(=O)Cc2ccc(C(=O)NCCCN3CCCC3)o2)c1	-3.5	-1.7	1.1	-2.3	32.7*
Nc1ccc(N2CCN(C(=O)c3cccs3)CC2)cc1	4.1	18.4	5.1	-5.0	32.0*
Cc1c(C(=O)Nc2ccc(S(N)(=O)=O)cc2)oc2ccc(Cl)cc12	-3.4	5.0	-0.8	-1.9	-1.6
Cc1nn(C)cc1C(C)NC(=O)c1cc(COc2ccc(F)c(F)c2)on1 (centres undefined)	1.4	-3.7	5.3	-1.1	3.5
Oc1[nH]c2ccccc2c1N=Nc1nc2ccccc2s1	5.3	-78.3	29.4*	-2.1	7.6
O=C(O)c1ccc(-c2ccc(/C=c3/sc4nc5ccccc5n4c3=O)o2)cc1Cl	12.6	17.2	-7.9	1.8	26.7*
CCc1nnc(NC(=O)CSc2sc3c(O)cc(=O)[nH]c3c2C#N)s1	9.1	48.0*	-20.8	-10.8	31.8*
CCN(CC(=O)N1CCCC1)S(=O)(=O)c1cc(C)ccc1OC	-5.0	2.2	-4.8	2.1	-1.4
O=C(CCl)N1c2ccccc2OCC1c1ccccc1 (centres undefined)	2.0	64.4*	-0.7	2.3	1.5
CCCCn1c(N)c(N(CCOC)C(=O)COc2ccc(Cl)cc2)c(=O)[nH]c1=O	-2.4	-6.0	4.2	-0.7	2.6
C1CCC(c2nn3c(-c4n[nH]c5c4CCC5)nnc3s2)CC1	4.8	-5.0	0.5	-1.4	9.5
CC1=NN(c2ccccc2)C(=O)C1N=Nc1ccccc1 (centres undefined)	-2.0	1.2	0.3	-2.2	3.0
O=C(COC(=O)c1cc(-c2cccs2)nn1-c1ccccc1)Nc1ccc(F)c([N+](=O)[O-])c1	-21.2	10.0	-34.8	-2.9	25.4*
OCCC1CN(Cc2c(F)cccc2Cl)CCN1C1CCCCC1 (centres undefined)	-5.9	-2.8	-2.8	0.2	32.5*
O=C(O)c1cn(-c2ccccc2)nc1C(=O)O	4.2	6.9	3.6	-2.8	-3.0
Cc1cc(NC(=O)C(C)SCC(=O)N(C)Cc2ccccc2F)no1 (centres undefined)	.	.	-3.3	1.1	2.5
